Assay results reported in ChEMBL document CHEMBL3433997, “St. Jude Leishmania screening dataset” (2016).

Each compound was assayed against Hexose transporter 1 (Plasmodium falciparum) (UniProt O97467) (assay: ST_JUDE_LEISH: Cytotoxicity at 2uM final concentration against transgenic Leishmania Mexicana promastigotes LmPfHT that are glucose transport deficient and complemented with the Plasmodium falciparum hexose transporter. Activity is measured by DNA content using SYBR green in vitro).
Assay type: functional

| Structure (SMILES) | inhibition |
| --- | --- |
| Cc1cc(NC(=O)c2cc(S(=O)(=O)N3CCCCC3)ccc2C)no1 | 4.4% |
| O=C(Nc1ccc(C(F)(F)F)cc1)NC1CCN(c2ccnc3cc(Cl)ccc23)CC1 | 6.26% |
| COc1ccc2nc3cc(Cl)ccc3c(NCCCCCCNc3c4ccc(Cl)cc4nc4ccc(OC)cc34)c2c1 | 11.2% |
| Cc1cc(NC(=O)Nc2ccc(C(C)(C)C)cc2)c2ccccc2n1 | 3.8% |
| N=C(Nc1cccc(Cc2ccccc2)n1)Nc1ncccn1 | 1.79% |
| CCOc1cc(OCC)c2ccccc2c1CNCCCCCCNCc1c(OCC)cc(OCC)c2ccccc12 | 50.7% |
| O=c1ccc2ccc(O)c(O)c2o1 | 5% |
| Cc1ccc(Nc2ccnc(Nc3ccc(C)c(F)c3)n2)cc1O | 12.6% |
| CC(C)(C)c1ccc(OCC(=O)NC2CCN(c3ccnc4cc(Cl)ccc34)C2)cc1 (stereo not given) | 0.05% |
| CC(C)CNCc1cccc(-c2cccc(CN(CCCN3CCN(C)CC3)C(=O)NC3CCCCC3)c2)c1 | 0.99% |
| CCCCCC(C)C(C)c1cc(O)c2c(c1)OC(C)(C)C=C2c1cc[n+]([O-])cc1 (stereo not given) | 10.4% |
| CCn1cc(-c2cc(C(=O)Nc3ccc(OC)cc3C)c3ccccc3n2)c(C)n1 | 4.56% |
| CC(=O)Nc1ccc2[nH]cc(C3CCN(CC4CCN(C(=O)/C=C/c5ccc(Cl)c(Cl)c5)CC4)CC3)c2n1 | 0.87% |
| COc1ccc(Nc2nc(NCc3cccnc3)cc(-c3ccc(OC)cc3)n2)cc1 | 0.66% |
| COc1cc(-c2nc(-c3ccncc3)c(-c3ccc4c(c3)CCC4=NO)[nH]2)ccc1OCCN1CCN(C)CC1 | 6.49% |
| Cc1ccc(C(NC(=O)Cc2ccccc2)c2ccc3cccnc3c2O)cc1 (stereo not given) | 22.8% |
| O=C(C=Cc1ccc(Cl)c(Cl)c1)NCCCCCN1CCC(CCNS(=O)(=O)c2ccc(F)cc2)CC1 | 0.05% |
| COc1ccc(CNc2ncc(-c3ccsc3)c(-c3nccs3)n2)cc1OC | 0.94% |
| Cc1cc(OCC(=O)Nc2ccc(-c3nc4ccccc4[nH]3)cc2)cc(C)c1Cl | 2% |
| CCOC(=O)c1cncc(/C=C/c2cc(C)cnc2N)c1 | 8.59% |

| Structure (SMILES) | inhibition |
| --- | --- |
| COc1cc(C)cc(CN2CCC(Cc3ccccc3)CC2)c1O | 0.17% |
| COc1cccc(Nc2c(C(N)=O)cnc3ccc(-c4ccccc4)cc23)c1 | 0.94% |
| N#Cc1ccc(C(=O)Nc2cc(-c3cccc(O)c3)cc3[nH]ncc23)cc1 | 2.33% |
| CC(C)(C)c1ccc2[nH]c(-c3ccc(/C=C/C(=O)NCc4ccc(Cl)c(Cl)c4)cc3)nc2c1 | 6.31% |
| CCN(CCNC(=O)Cn1c(C)cc2cc([N+](=O)[O-])ccc21)c1cccc(C)c1 | 6.77% |
| CCCOc1cc(NC(=O)Nc2ccnc3ccccc23)cc(OCCC)c1 | 3% |
| COc1ccc(NC(=O)c2csc(-c3cc(NC(=O)c4ccnc(N5CCCC5)c4)ccc3C)c2)cc1N1CCN(C)CC1 | 2.56% |
| CCC[C@@H]1CCN[C@H]([C@H](O)c2ccnc3ccc(OC)cc23)C1 | 3.5% |
| Cc1nn(C)c(C)c1CN(Cc1nc(-c2cccc(Oc3ccccc3)c2)oc1C)C1CC1 | 4.11% |
| COc1ccc2ncc(F)c(CCN3CC[C@@H](CNCc4cc5c(cn4)OCS5)C3)c2n1 | 1.69% |
| Cc1cccc(C(=O)NC(NC(=S)Nc2cc(Cl)ccc2Cl)C(Cl)(Cl)Cl)c1 (stereo not given) | -1.9% |
| CCOC(=O)CN(c1ccc(Br)cc1OCCOc1cc(Br)ccc1N(CC(=O)OCC)C(C)C(=O)OCC)C(C)C(=O)OCC (stereo not given) | -0.2% |
| COc1ccc(CCCc2nc(N)nc(N)c2-c2ccc(Cl)cc2)cc1 | 6.84% |
| O=C(CSc1nn(-c2ccccc2)c(=S)s1)c1c[nH]c2ccccc12 | 2.64% |
| CC(C)[C@H](NC(=O)NC1CCC(CCN2C3CCC2CC(OC(=O)C(CO)c2ccccc2)C3)CC1)C(O)(c1ccccc1)c1ccccc1 (stereo not given in full) | 3.92% |
| SC(=Nc1ccc(Cl)c(Cl)c1)NN=Cc1ccccn1 | 1.69% |
| COCCOC(=O)C(=O)c1c(-c2ccccc2)c(-c2ccc(OC)c(OC)c2)c2c3cc(OC)c(OC)cc3ccn12 | 2.7% |
| CN(C)CCOc1ccc(-n2c(-c3nonc3N)nc3cncc(-c4ccc(F)cc4)c32)cc1 | 3.94% |
| CCCC(=O)c1cnc2cc(O)ccc2c1Nc1ccccc1C | 6.97% |
| CN(C)CCN(C)Cc1cccc(-c2ccc3c(Nc4cc(O)c(Cl)cc4F)ccnc3c2)c1 | -0.99% |

These compounds were tested against Glucose transporter (Leishmania mexicana) (UniProt O61059) (assay: ST_JUDE_LEISH: Cytotoxicity at 2uM final concentration against transgenic Leishmania Mexicana promastigotes LmGT2 that are glucose transport deficient and complemented with the L. Mexicana glucose transporter 2. Activity is measured by DNA content using SYBR green in vitro).
Assay type: functional

| Structure (SMILES) | inhibition |
| --- | --- |
| Cc1cc(NC(=O)c2cc(S(=O)(=O)N3CCCCC3)ccc2C)no1 | 2.15% |
| O=C(Nc1ccc(C(F)(F)F)cc1)NC1CCN(c2ccnc3cc(Cl)ccc23)CC1 | 4.68% |
| COc1ccc2nc3cc(Cl)ccc3c(NCCCCCCNc3c4ccc(Cl)cc4nc4ccc(OC)cc34)c2c1 | 9.4% |
| Cc1cc(NC(=O)Nc2ccc(C(C)(C)C)cc2)c2ccccc2n1 | -3.31% |
| N=C(Nc1cccc(Cc2ccccc2)n1)Nc1ncccn1 | 1.88% |
| CCOc1cc(OCC)c2ccccc2c1CNCCCCCCNCc1c(OCC)cc(OCC)c2ccccc12 | 56.7% |
| O=c1ccc2ccc(O)c(O)c2o1 | 4.39% |
| Cc1ccc(Nc2ccnc(Nc3ccc(C)c(F)c3)n2)cc1O | 3.98% |
| CC(C)(C)c1ccc(OCC(=O)NC2CCN(c3ccnc4cc(Cl)ccc34)C2)cc1 (stereo not given) | -1.09% |
| CC(C)CNCc1cccc(-c2cccc(CN(CCCN3CCN(C)CC3)C(=O)NC3CCCCC3)c2)c1 | -0.56% |
| CCCCCC(C)C(C)c1cc(O)c2c(c1)OC(C)(C)C=C2c1cc[n+]([O-])cc1 (stereo not given) | 9.99% |
| CCn1cc(-c2cc(C(=O)Nc3ccc(OC)cc3C)c3ccccc3n2)c(C)n1 | 3.97% |
| CC(=O)Nc1ccc2[nH]cc(C3CCN(CC4CCN(C(=O)/C=C/c5ccc(Cl)c(Cl)c5)CC4)CC3)c2n1 | -1.1% |
| COc1ccc(Nc2nc(NCc3cccnc3)cc(-c3ccc(OC)cc3)n2)cc1 | -0.82% |
| COc1cc(-c2nc(-c3ccncc3)c(-c3ccc4c(c3)CCC4=NO)[nH]2)ccc1OCCN1CCN(C)CC1 | 5.31% |
| Cc1ccc(C(NC(=O)Cc2ccccc2)c2ccc3cccnc3c2O)cc1 (stereo not given) | 0.77% |
| O=C(C=Cc1ccc(Cl)c(Cl)c1)NCCCCCN1CCC(CCNS(=O)(=O)c2ccc(F)cc2)CC1 | 4.55% |
| COc1ccc(CNc2ncc(-c3ccsc3)c(-c3nccs3)n2)cc1OC | 2.07% |
| Cc1cc(OCC(=O)Nc2ccc(-c3nc4ccccc4[nH]3)cc2)cc(C)c1Cl | -0.9% |
| CCOC(=O)c1cncc(/C=C/c2cc(C)cnc2N)c1 | 8.04% |

| Structure (SMILES) | inhibition |
| --- | --- |
| COc1cc(C)cc(CN2CCC(Cc3ccccc3)CC2)c1O | 1.48% |
| COc1cccc(Nc2c(C(N)=O)cnc3ccc(-c4ccccc4)cc23)c1 | 1.58% |
| N#Cc1ccc(C(=O)Nc2cc(-c3cccc(O)c3)cc3[nH]ncc23)cc1 | 0.89% |
| CC(C)(C)c1ccc2[nH]c(-c3ccc(/C=C/C(=O)NCc4ccc(Cl)c(Cl)c4)cc3)nc2c1 | 1.89% |
| CCN(CCNC(=O)Cn1c(C)cc2cc([N+](=O)[O-])ccc21)c1cccc(C)c1 | 6.91% |
| CCCOc1cc(NC(=O)Nc2ccnc3ccccc23)cc(OCCC)c1 | 3.42% |
| COc1ccc(NC(=O)c2csc(-c3cc(NC(=O)c4ccnc(N5CCCC5)c4)ccc3C)c2)cc1N1CCN(C)CC1 | -1.28% |
| CCC[C@@H]1CCN[C@H]([C@H](O)c2ccnc3ccc(OC)cc23)C1 | 4.53% |
| Cc1nn(C)c(C)c1CN(Cc1nc(-c2cccc(Oc3ccccc3)c2)oc1C)C1CC1 | 5.34% |
| COc1ccc2ncc(F)c(CCN3CC[C@@H](CNCc4cc5c(cn4)OCS5)C3)c2n1 | -0.48% |
| Cc1cccc(C(=O)NC(NC(=S)Nc2cc(Cl)ccc2Cl)C(Cl)(Cl)Cl)c1 (stereo not given) | -2.85% |
| CCOC(=O)CN(c1ccc(Br)cc1OCCOc1cc(Br)ccc1N(CC(=O)OCC)C(C)C(=O)OCC)C(C)C(=O)OCC (stereo not given) | 1.37% |
| COc1ccc(CCCc2nc(N)nc(N)c2-c2ccc(Cl)cc2)cc1 | 3.75% |
| O=C(CSc1nn(-c2ccccc2)c(=S)s1)c1c[nH]c2ccccc12 | 2.3% |
| CC(C)[C@H](NC(=O)NC1CCC(CCN2C3CCC2CC(OC(=O)C(CO)c2ccccc2)C3)CC1)C(O)(c1ccccc1)c1ccccc1 (stereo not given in full) | 1.15% |
| SC(=Nc1ccc(Cl)c(Cl)c1)NN=Cc1ccccn1 | -1.58% |
| COCCOC(=O)C(=O)c1c(-c2ccccc2)c(-c2ccc(OC)c(OC)c2)c2c3cc(OC)c(OC)cc3ccn12 | 1.72% |
| CN(C)CCOc1ccc(-n2c(-c3nonc3N)nc3cncc(-c4ccc(F)cc4)c32)cc1 | 2.52% |
| CCCC(=O)c1cnc2cc(O)ccc2c1Nc1ccccc1C | 0.57% |
| CN(C)CCN(C)Cc1cccc(-c2ccc3c(Nc4cc(O)c(Cl)cc4F)ccnc3c2)c1 | -2.95% |
